Source: PubChem BioAssay AID1568 (National Center for Advancing Translational Sciences (NCATS), 2009)
Inconclusive results are not listed. Entries that show only a call come without a potency. Active and inactive are the calls of the source. Calls follow the shape of the dose curve; as a rule, active = well fitted curve in the direction sought with a large enough effect; inconclusive = small, poorly fitted or top-dose-only effect, or effect the other way, or another doubt; inactive = no such curve, though single readings can be large or run the other way.

Experiment: Cell Viability Secondary Assay to Characterize qHTS Inhibitors of the Interaction of Thyroid Hormone Receptor and Steroid Receptor Coregulator 2
Details: cell viability counter-screen, qHTS titration; series mostly up to 29.9 µM
Excerpt: NIH Molecular Libraries Probe Production Network [MLPCN]
NIH Chemical Genomics Center [NCGC]
Assay Provider: R. Kip Guy, St. Jude Children's Research Hospital
Thyroid receptor (TR) regulates many homeostatic processes including basal metabolism, cardiovascular function, body weight, and lipid trafficking. TR modulators are potential therapeutics for obesity and hyperlipidemias but current thyroid analogs have undesirable side effects, particularly cardiac stimulation. This secondary assay characterized selected actives identified in the qHTS for Inhibitors of the Interaction of Thyroid Hormone Receptor and Steroid Receptor Coregulator 2. The human follicular thyroid carcinoma cell line WRO (kindly provided by Dr. M. D. Ringel) stably expresses TRbeta and a luciferase reporter gene fused to TR response element. The effect of compounds on the viability of these cells was assessed by measuring ATP levels. Compounds that reduce cell viability are likely cytotoxic.
NCGC Assay Protocol Summary:
Cells were maintained in RPMI 1640 culture medium supplemented with 10% heat-inactivated FBS, 0.33 mg/ml hygromycin, 0.33 mg/ml geneticin, 50 units/ml penicillin, 50 ug/ml streptomycin. Cells were harvested and resuspended at 330,000 cells/ml in assay medium (50% DMEM 50% F-12 medium without Phenol-Red (Cellgro #16-405-CV), L-glutamine, 10% heat inactivated and charcoal treated FBS, 100 uM non-essential amino acid, 50 units/ml penicillin, 50 ug/ml streptomycin). Cells were dispensed at 10,000 cells/30 ul/well into 384 well plates (Corning 3917) and incubated 12 h at 37 C and 5% CO2. Compounds and T3 (100nM final concentration) were added using a pin tool and plates were incubated 16 h incubation at 37 C and 5% CO2. Following incubation, plates were equilibrated at ambient temperature for 30 min, 20 ul of CellTiter-Glo (Promega) was added and luminescence was detected by an EnVision (PerkinElmer).

Row | Structure (SMILES) | Potency
1 | O=C(O)CC1OCC=C2CN3CCC45C6=CC(=O)C(=O)C([N+](=O)[O-])=C6NC4C1C2CC35 (stereo not given) | inactive
2 | Cc1[nH]n(-c2ccccc2)c(=O)c1C(c1ccc([N+](=O)[O-])cc1)c1c(C)[nH]n(-c2ccccc2)c1=O | inactive
3 | COP(=S)(OC)Oc1ccc([N+](=O)[O-])cc1 | 31.6 µM (active)
4 | CN1CC[C@@]2(C)c3cc(O)ccc3N(C)C2O1 (stereo not given in full) | 14.1 µM (active)
5 | CCCCCn1c(N)c(C(=O)NCc2cccs2)c2nc3ccccc3nc21 | inactive
